# Data from the supplement of paper PMC12067093, “Discovery and optimisation of a covalent ligand for TRIM25 and its application to targeted protein ubiquitination” (Chemical Science, 2025).
# Targets with the largest changes are over-represented here; the source holds about 21,000 in all.
# Compound: Cc1cc(ccc1-c1ccccc1)C(=O)N1CCCN(CC1)C(=O)CCl [compound 10]
# Experiment: probe-labelled cysteine peptide fold change vs DMSO (competition) (log2 fold change); higher = less target engagement (more negative = stronger competition)
# Settings: THP-1, incubation time: 4 h
# 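Note: competitive profiling in live THP-1 cells: cysteine peptides tagged with an iodoacetamide desthiobiotin (IA-DTB) probe, intensity after compound treatment relative to DMSO-treated cells.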
Target,probe-labelled cysteine peptide fold change (10 µM),probe-labelled cysteine peptide fold change (50 µM)
GSDMD_P57764_38_RVVQELDHGGEFIPVTSLQSSTGFQPYCLVVR (UniProt P57764),0.275,-0.375
GRHPR_Q9UBQ7_29_AADCEVEQWDSDEPIPAK (UniProt Q9UBQ7),-0.563,-0.167
HINT3_Q9NQE9_66+73_QDPGTELLHCENEDLICFK (UniProt Q9NQE9),-0.386,-0.532
GBF1_Q92538_1707_IDCFLPHLRDELFK (UniProt Q92538),-0.0239,-0.111
FKBP3_Q00688_133_KGDVVHCWYTGTLQDGTVFDTNIQTSAK (UniProt Q00688),0.106,-0.0529
FHL1_Q13642_150_GEDFYCVTCHETK (UniProt Q13642),0.107,-0.0472
GFM2_Q969S9_248_LLWNCNSNDGK (UniProt Q969S9),-0.353,-0.937
GSTP1_P09211_102_DQQEAALVDMVNDGVEDLRCK (UniProt P09211),0.0332,1.08
GOLGA2_Q08379_984_ERPGLGSNPCIPFFYR (UniProt Q08379),-0.149,-0.0471
HDAC10_Q969S8_508_LLCVALGQLDRPPDLAHDGR (UniProt Q969S8),0.15,0.0528
GOLGA3_Q08378_769_LGELQGEAASREDTICLLQNEK (UniProt Q08378),-0.084,-0.193
GFPT1_Q06210_264_VDSTTCLFPVEEK (UniProt Q06210),-0.0167,0.203
GTPBP3_Q969Y2_188_QLDGELGHLCR (UniProt Q969Y2),-0.0966,-0.00935
HLA-C_P04222_345+364_GGSCSQAASSNSAQGSDESLIACKA (UniProt P04222),-0.638,-1.66
HGS_O14964_212_VCEPCYEQLNR (UniProt O14964),0.0236,-0.13
GRHPR_Q9UBQ7_288_NCVILPHIGSATHR (UniProt Q9UBQ7),0.293,0.0427
GATD1_Q8NB37_94_YHALLIPSCPGALTDLASSGSLAR (UniProt Q8NB37),0.0159,-0.00276
GPX1_P07203_78_GLVVLGFPCNQFGHQENAKNEEILNSLK (UniProt P07203),-0.208,-1.3
FLAD1_Q8NFF5_338_LTLDSEEEGPLEECLAYLTAR (UniProt Q8NFF5),-0.0485,0.177
GFI1_Q99684_155_GAGLGLFCEPAPEPGHPAALYGPK (UniProt Q99684),-0.225,1.62
FSCN1_Q16658_226_VAFRDCEGR (UniProt Q16658),-0.244,-0.563

Target,probe-labelled cysteine peptide fold change (10 µM),probe-labelled cysteine peptide fold change (50 µM)
GATD3B_A0A0B4J2D5_177_EFHQAGKPIGLCCIAPVLAAK<|>GATD3A_P0DPI2_177_EFHQAGKPIGLCCIAPVLAAK (UniProt P0DPI2),-0.563,-1.98
GNB1_P62873_148+149_ELAGHTGYLSCCR (UniProt P62873),-0.185,-0.407
HDHD5_Q9BXW7_392_DLCFSPGLMEASHVVNDVNEAVQLVFRK (UniProt Q9BXW7),-0.183,-1.22
GLRX_P35754_26_VVVFIKPTCPYCR (UniProt P35754),-1.05,-3.44
FTSJ3_Q8IY81_293_VCCQDIR (UniProt Q8IY81),0.217,-0.481
HK3_P52790_840_AAQLCGAGVAAVVEK (UniProt P52790),0.169,-0.0558
GSK3B_P49841_335_LTPLEACAHSFFDELRDPNVK (UniProt P49841),0.133,0.0393
GSPT1_P15170_464_TAGTICLETFK (UniProt P15170),0.00954,0.0941
GATM_P50440_50_NSCAADDK (UniProt P50440),-0.478,-1.27
HELZ_P42694_100_AVLCCMQLK (UniProt P42694),-0.406,-1.27
GEMIN5_Q8TEQ6_1421_NEPEVEAEQPLCSSQSQCK (UniProt Q8TEQ6),0.068,-0.124
HERC2_O95714_1201_ERDDHEELAWPGIMESFFTGQNCR (UniProt O95714),-0.0998,-0.244
GTF2I_P78347_475_MVDQLFCK (UniProt P78347),-0.213,0.51
HBS1L_Q9Y450_84_LYSCLDHMR (UniProt Q9Y450),0.0793,-0.0662
HAUS6_Q7Z4H7_662_VISDCECVPQK (UniProt Q7Z4H7),0.0385,-0.547
GEMIN5_Q8TEQ6_82_VSGFTFSHHPGQYNLCATSSDDGTVK (UniProt Q8TEQ6),0.193,0.148
HERC2_O95714_1037_ISSCLDFEQHSR (UniProt O95714),0.0441,0.321
HDAC6_Q9UBN7_539_PATEAELLTCHSAEYVGHLR (UniProt Q9UBN7),-0.137,0.302
GCLM_P48507_35+46_CPSTHSEELHDCIQK (UniProt P48507),-0.112,-0.843
HDDC3_Q8N4P3_133_CTPEGWSEHR (UniProt Q8N4P3),0.13,-0.00995
FHOD1_Q9Y613_43_APTCSLDGALPLGAQIPAVHR (UniProt Q9Y613),-0.105,0.425

Target,probe-labelled cysteine peptide fold change (10 µM),probe-labelled cysteine peptide fold change (50 µM)
HK3_P52790_190_CSGVEGQDVVQLLR (UniProt P52790),0.199,-0.106
GPD1L_Q8N335_216_NIVAVGAGFCDGLR (UniProt Q8N335),-0.0284,0.115
HINT1_P49773_38_CLAFHDISPQAPTHFLVIPK (UniProt P49773),0.0727,0.0613
GATM_P50440_131_KAVAEIEEMCNILK (UniProt P50440),-0.0751,-0.22
GTF3A_Q92664_191_AHEGYVCQK (UniProt Q92664),0.112,-0.151
GRN_P28799_178_CITPTGTHPLAK (UniProt P28799),-0.279,-0.341
GABPA_Q06546_69_LQCSLDAHEICLQDIQLDPER (UniProt Q06546),0.331,-0.0571
FOS_P01100_204_EKLEFILAAHRPACK (UniProt P01100),0.0955,1.53
GTF3C5_Q9Y5Q8_75_DPYCHPVCANR (UniProt Q9Y5Q8),0.121,0.621
FKBP8_Q14318_274_CLNNLAASQLK (UniProt Q14318),0.0653,-0.0462
GIT1_Q9Y2X7_576_KGVSASAVPFTPSSPLLSCSQEGSR (UniProt Q9Y2X7),-0.316,-0.788
HEATR5A_Q86XA9_1635_QIICAAQEHVK (UniProt Q86XA9),0.0658,0.171
GDAP2_Q9NXN4_148_TAAESSLYSCYR (UniProt Q9NXN4),-0.0153,0.00868
HAUS2_Q9NVX0_89_CHTLQSMNNHLEAVLK (UniProt Q9NVX0),0.0751,-0.239
FHL2_Q14192_275_GFLTERDDILCPDCGK (UniProt Q14192),0.0254,-0.163
HERC4_Q5GLZ8_58+60_HTVFVLDDGTVYTCGCNDLGQLGHEK (UniProt Q5GLZ8),-0.0133,-1.05
HELZ_P42694_101_AVLCCMQLK (UniProt P42694),-0.198,-1.11
GOLGA4_Q13439_1085_ILLFGCEK (UniProt Q13439),-0.11,0.095
GTF2B_Q00403_34+37_AGDMICPECGLVVGDR (UniProt Q00403),0.105,0.0895
HDAC5_Q9UQL6_982_CFGHLTR (UniProt Q9UQL6),0.138,-0.104
FLCN_Q8NFG4_215_VFEAEQFGCPQR (UniProt Q8NFG4),-0.0204,-0.54

Target,probe-labelled cysteine peptide fold change (10 µM),probe-labelled cysteine peptide fold change (50 µM)
GPAA1_O43292_266_GGLLCTLQGK (UniProt O43292),-0.168,-0.0244
HDAC4_P56524_777_LAVGCVVELVFK (UniProt P56524),0.157,0.082
GLA_P06280_56_FMCNLDCQEEPDSCISEK (UniProt P06280),0.07,-0.0872
HDAC10_Q969S8_23_LLWDDPECEIERPER (UniProt Q969S8),-0.294,-0.208
GNAI2_P04899_326_EIYTHFTCATDTK (UniProt P04899),0.0663,-0.0637
FRMD8_Q9BZ67_206_LDSFLPAHLCK (UniProt Q9BZ67),-0.0859,-0.347
FGR_P09769_415_LIKDDEYNPCQGSK (UniProt P09769),-0.148,-0.205
HEATR3_Q7Z4Q2_57_ECACAGLAR (UniProt Q7Z4Q2),-1.43,-4.94
GPC4_O75487_341_VFQGCGPPK (UniProt O75487),-0.24,-0.0603
FYCO1_Q9BQS8_293_LTCLVAELQK (UniProt Q9BQS8),0.0275,0.224
GNB1_P62873_294_LLLAGYDDFNCNVWDALK (UniProt P62873),0.0699,0.17
HCK_P08631_241_LSVPCMSSK (UniProt P08631),-0.0986,0.102
GALNT7_Q86SF2_545_GFETAYCIDSMGK (UniProt Q86SF2),-0.0613,0.095
GPATCH1_Q9BRR8_485_AQLSPAAAAGHCSWNMALGGGTATLK (UniProt Q9BRR8),-0.0776,-1.25
GTF3C4_Q9UKN8_376_CVPLYHPYQK (UniProt Q9UKN8),0.0788,0.144
GNL1_P36915_365_YKDGVVTIGCVGFPNVGK (UniProt P36915),-0.0143,-0.869
GATD3B_A0A0B4J2D5_176+177_EFHQAGKPIGLCCIAPVLAAK<|>GATD3A_P0DPI2_176+177_EFHQAGKPIGLCCIAPVLAAK (UniProt P0DPI2),-1.14,-2.38
GLOD4_Q9HC38-2_41_VLRHEEFEEGCK (UniProt Q9HC38),-0.835,-1.19
HDHD3_Q9BSH5_109_DFSHPCTWQVLDGAEDTLR (UniProt Q9BSH5),-0.47,-1.92
HDAC8_Q9BY41_153_KDEASGFCYLNDAVLGILR (UniProt Q9BY41),-0.0393,0.0564
